A selection: hits, their analogues and other compounds. The true share with any hit is near 4%.
KKLEB tox: CF airway cell cytotoxicity counter-screen | KKLEB CF airway cells viability, ATPlite luminescence, overnight; stronger effect = lower value; cells stimulated with P. aeruginosa culture filtrate | activity change (cytotoxicity), % at 5 µM | 360,000 compounds, 0.36% hits;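 active means corrected activity change at or below -50% at 5 µM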
Peg3 prom inh: reduces Peg3 promoter-driven luciferase expression in HeLa; HeLa PEG-Prom luciferase reporter, luminescence, overnight; 360,000 compounds, 1.7% hits; AID 588405; inhibition, % at 20 µM;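 active means inhibition of at least 50% at 20 µM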
TWEAK-Fn14 inh: inhibitors of TWEAK-Fn14 interaction signaling. TWEAK-stimulated Fn14 reporter cells, luciferase luminescence, 8 h. inhibition, % at 10 µM. 360,000 compounds, 2% hits. AID 1159606; in the data active means inhibition above about 50%
TROY signal inh: inhibitors of TROY-dependent NF-kB signaling; Q293 LMP1-TROYcd NF-kB luciferase reporter, 4 h; inhibition, % at 10 µM; 360,000 compounds, 0.98% hits; AID 1347056;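 active means compounds whose plate-normalised and pattern-corrected inhibition of the luciferase reporter signal at the single screening dose is 50% or more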
CF NFkB inh: cystic fibrosis NF-kB activation inhibition. KKLEB NF-kB-GFP reporter, PAF-induced, GFP fluorescence overnight. inhibition, % at 5 µM. 360,000 compounds, 0.86% hits;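 active means at least 50% inhibition at 5 µM, scaled per plate between neutral and stimulator controls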;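 further: PAF is a Pseudomonas aeruginosa culture filtrate used as stimulus; plate controls were PAF-stimulated DMSO wells for no effect and unstimulated DMSO wells for full effect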
HIF-2a inh: HIF-2a inhibition. inhibition, % at 18.8 µM. 360,000 compounds, 0.72% hits. AID 624352. 786-0 RCC cells HIF-2a reporter, luciferase luminescence, overnight;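 active means inhibition of the luminescence signal of 40% or more relative to plate controls, in a single-dose primary screen at 18.75 µM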
* marks the source's active call; other numbers are inactive results; . = no result shown.

SMILES | KKLEB tox | Peg3 prom inh | TWEAK-Fn14 inh | TROY signal inh | CF NFkB inh | HIF-2a inh
COc1cc2nc(Nc3ccc(F)cc3)nc(N)c2cc1OC | -13 | -24 | -6 | 2 | -47 | -43
CC(=O)c1ccc(Nc2nc(N3CCOCC3)nc(N3CCOCC3)n2)cc1 | -1 | -59 | 83* | -45 | -5 | -47
O=C(Cn1ncc2c([nH]c3ccccc32)c1=O)Nc1ccc(CN2CCCCC2)cc1 | -11 | 73* | -9 | -24 | 1 | 7
Cc1cc(NS(=O)(=O)c2ccc(NC(=O)C3CCCCC3)cc2)no1 | -3 | 11 | -1 | 6 | 13 | 16
COc1ccc(-c2nnc(SCc3csc(N)n3)n2C)cc1 | -12 | -6 | 10 | -12 | 2 | -45
COC(=O)c1cc(NC(=O)/C=C/c2ccc3c(c2)OCO3)cc(C(=O)OC)c1 | -8 | 19 | 31 | -6 | -13 | 22
COCCCNCCOc1cc(C(C)C)ccc1C | -24 | 3 | -14 | -3 | -5 | 6
Nc1c(C(=O)NCc2ccco2)c2nc3ccccc3nc2n1CCc1ccccc1 | -1 | 16 | 72* | 66* | -19 | -44
COc1ccccc1C(=O)NC(CCSC)C(=O)NC1CCCCCC1 (configuration not stated) | 4 | 12 | -8 | -9 | -6 | 13
Cc1cc(C)nc(SCc2ccc(C(=O)N/N=C/c3ccncc3)cc2)n1 | -4 | 6 | 13 | -2 | 2 | 15
O=C1/C(=C/c2ccc3c(c2)OCO3)Oc2cc(OCC(=O)N3CCC[C@H]3C(=O)O)ccc21 | -2 | 5 | 8 | -7 | 15 | -7
N#CC1=C(N)N2C(=C(C#N)C1c1cccc(Br)c1)Nc1ccccc12 (configuration not stated) | -50* | 40 | 94* | 73* | 42 | 3
COc1ccc(OC)c(N=Nc2c(O)c3ccccc3[nH]c2=O)c1 | -20 | 70* | 19 | 27 | 6 | 5
COc1cc(/C=C2\SC(=Nc3ccccc3)N(CCc3c[nH]c4ccccc34)C2=O)ccc1OC(C)C(=O)O (configuration not stated) | -17 | 3 | 45 | 59* | -36 | 1
CN1C(=O)C(Cl)(Cl)C(=O)c2ccccc21 | -12 | 8 | 51* | 12 | 53* | 8
c1ccc(-c2nnc(CN3CCCc4ccccc43)o2)cc1 | 0 | -13 | -11 | -15 | -10 | -54
CC(=O)c1cccc(NC(=O)CSc2nc(N3CCCCC3)nc(N3CCCCC3)n2)c1 | -2 | -56 | 54* | 57* | -17 | -104
Cc1ccc(C(=O)CSc2nccn2-c2ccccc2)cc1 | 0 | -141 | 4 | 51* | -1 | -193
CCOC1=C2[C@@H](CN(S(=O)(=O)c3ccccc3C)[C@H]2c2ccc(Cl)cc2)[C@H]2C(=O)NC(=O)[C@H]2C1 | -1 | 4 | 14 | 14 | 10 | 9
O=C(CCNC(=O)c1ccccc1Cl)Nc1cccc(S(=O)(=O)N2CCOCC2)c1 | 12 | 13 | -1 | -3 | 15 | 7
COc1ccc(C=C2CS(=O)(=O)CC(=Cc3ccc(OC)cc3)C2=O)cc1 | -18 | 97* | 88* | 56* | 92* | 86*
Nc1ccc(CNC(=O)OCC2c3ccccc3-c3ccccc32)cc1 | -13 | -13 | -15 | -7 | -6 | -26
Cc1cc(C)c2nc(NC(=O)c3ccc(OCC4CCCO4)cc3)sc2c1 (configuration not stated) | -4 | -135 | 53* | -12 | 7 | -108
Fc1ccccc1NC(=S)N1CCCCC1 | -5 | 4 | -3 | -20 | -3 | 10
COc1ccc(CCC(=O)Nc2cccc(S(=O)(=O)N3CCOCC3)c2)cc1OC | -17 | 27 | -21 | 1 | -2 | 12
SMILES | KKLEB tox | Peg3 prom inh | TWEAK-Fn14 inh | TROY signal inh | CF NFkB inh | HIF-2a inh
Cc1[nH]c(=O)c(C#N)c(C)c1[N+](=O)[O-] | 0 | -82 | 3 | 15 | -4 | -3
O=C(Nc1ccccc1)C1Cc2c(-c3ccco3)ccnc2O1 (configuration not stated) | -33 | -15 | -60 | -12 | 23 | -26
O=C1C=CC(=Nc2ccc3c(c2)Cc2ccccc2-3)O1 | 8 | -86 | 29 | 65* | -3 | -46
CCc1nnc(NC(=O)c2nc(S(=O)(=O)Cc3ccccc3)ncc2Cl)s1 | -94* | 104* | 97* | 33 | 90* | 54*
Cc1ccc2c(c1)C1(OCCCO1)C(=O)N2CC(=O)NN | -9 | 2 | 94* | -10 | 9 | 20
Nc1c(N(Cc2ccco2)C(=O)COc2ccccc2F)c(=O)[nH]c(=O)n1Cc1ccccc1 | -6 | 0 | 27 | 26 | 19 | 2
Cc1ccc(NC(=S)N(CCCN2CCCC2)Cc2cccn2Cc2ccc(Cl)cc2)cc1Cl | -19 | 98* | -28 | -3 | 16 | -14
O=C1c2cc(F)ccc2-n2c1nc1ccccc1c2=O | -27 | 8 | 3 | 8 | 83* | -30
CCC(C)(C)NC(=O)CC(c1ccc(OC)cc1)n1cccc1 (configuration not stated) | 4 | 12 | 5 | -4 | 11 | 23
Cc1ccccc1OCC1Cc2c(nc(N)c(C#N)c2N)O1 (configuration not stated) | 3 | -251 | 58* | . | -14 | -182
COc1cc(OC)cc(C(=O)N2CCC(N3CCN(c4ccccc4OC)CC3)CC2)c1 | -14 | 3 | 53* | 52* | 14 | 15
COc1ccc(Cl)cc1-c1cc(C(=O)NCc2cc(C(F)(F)F)cc(C(F)(F)F)c2)[nH]n1 | 12 | -15 | 2 | 28 | -25 | -14
COc1ccccc1N(C)S(=O)(=O)c1ccc(C(=O)Nc2cccc(S(=O)(=O)N3CCOCC3)c2)cc1 | 20 | 50* | 49 | 33 | 3 | 11
CC1=C(C(=O)OCC(C)C)[C@]23C(=O)c4ccccc4[C@@]2(O1)OC(N)=C3C#N | 10 | 14 | 0 | 15 | -6 | 13
COc1ccc(N2CCN(C(=O)COC(=O)CCS(=O)(=O)c3ccc(C)cc3)CC2)cc1 | -6 | 3 | 4 | -11 | 22 | 3
Cc1c(C(=O)NCCC2=CCCCC2)oc2ccc(S(=O)(=O)N3CCOCC3)cc12 | -17 | 66* | 52* | 38 | 13 | -6
CCOC(=O)Nc1ccc2c(c1)N(C(=O)N1CCN(C)CC1)c1ccccc1S2 | -11 | 14 | -11 | 6 | -18 | 4
CCOc1ccc2nc(SC3CC(=O)N(c4ccc(C)cc4)C3=O)sc2c1 (configuration not stated) | -15 | 89* | -30 | -16 | 5 | -142
COc1cccc(OCc2nc3ncc(Br)cc3[nH]2)c1 | -32 | -76 | 6 | -31 | 15 | -110
COc1ccc(N(CC(=O)Nc2ccc3c(c2)OCCO3)S(=O)(=O)c2cccnc2)cc1 | 22 | 7 | 57* | 17 | -34 | -3
O=c1cc(NC2CCCCCC2)[nH]c(=O)[nH]1 | 2 | 17 | 2 | 6 | 5 | 16
CC(C)N(C)c1ncnc2c1ncn2[C@H]1CN(Cc2ccco2)C[C@@H](CO)O1 | -3 | -3 | -16 | 6 | 14 | 0
COc1ccc2nc(NC(=O)c3cccc(OCc4c(C)noc4C)c3)sc2c1 | -23 | -90 | 52* | 35 | 3 | -177

Screens from PubChem.
